Assay [1] can be described thus: inhibitors of TNFa-induced NFkB p65 translocation, primary screen, imaging, HUVEC, MLSMR starter and 10KST1 sets (AID 438;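 active = inhibition above 20% together with a positive visual image hit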;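 also: compound added about 3h40 before a 20 min TNFalpha stimulation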;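 as to inhibition: signal is the nuclear over cytoplasmic p65 intensity ratio per well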). Conditions: HUVEC TNFa-induced p65 nuclear translocation; cell count: measured here: nuclei count (cytotoxicity indicator), at 2.08 µM; inhibition: at 2 µM, stronger effect = higher value, 0% TNFa-plus-vehicle, 100% no-TNFa wells.
A short description of assay [2]: inhibitors of mutant huntingtin aggregation, primary screen, imaging, exon1htt(103Q)mCFP cells, high-content imaging (AID 483;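 active = visual image review flags a hit and inhibition of aggregation exceeds 20%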;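 also: compound exposure lasted 3 days before fixation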;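 as to nuclei count: percent of the per-plate median nuclei count of sample wells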). The note with it: exon1htt(103Q)mCFP cell line, aggregate imaging, at 2 µM; inhibition of aggregation: stronger effect = higher value; nuclei count: measured here: cell count, toxicity.
A short description of assay [3]: inhibitors of E-selectin induction by TNFa, primary screen, imaging, HUVEC, immunofluorescence, MLSMR starter and 10KST1 sets (AID 487;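 active = visually confirmed hit in the image check and inhibition above 20%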;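 as to inhibition: signal is fraction of cell area covered by stained E-selectin grains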;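 as to nuclei count: 100% = median nuclei count of all wells on the same plate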). Conditions: HUVEC TNFalpha-induced E-selectin immunofluorescence imaging, at 2 µM; inhibition: stronger effect = higher value; nuclei count: measured here: cell number, toxicity.
Assay [4] has as its target Voltage-gated potassium channel subunit beta-2 (Rattus norvegicus) (UniProt P62483). The assay is described as follows: KvBeta enzyme negative modulators, primary screen, biochemical, NADPH fluorescence (AID 622;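 active = fluorescence slope higher than the sample average by over 3 SD, cut at about -0.22 in these data, passing the limit was not always enough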;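 also: slope of raw intensity against log time taken from 70 to 1610 s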). The note with it: recombinant KvBeta, 4-cyanobenzaldehyde reduction, at 10 µM, stronger effect = higher value.
For assay [5] the target is unchanged. Put plainly: KvBeta positive modulators, primary screen, biochemical, NADPH fluorescence (AID 623;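 active = NADPH fluorescence slope more negative than the mean of all samples by about 3 SD, 99.7% confidence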;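 also: fluorescence intensity change per second fitted from 20 to 320 s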). Conditions: Recombinant KvBeta, NADPH fluorescence decrease slope, 10 min; at 10 µM; stronger effect = lower value.
The target of assay [6] is Alpha-2C adrenergic receptor (Homo sapiens) (UniProt P18825). The assay is described as follows: modulators of alpha2C/GIRK thallium flux, primary screen, cell-based, HEK293 alpha2C/GIRK1/2 (AID 624;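 active = fluorescence slope after compound addition differing from the mean of all screened samples at 99.7% confidence, in either direction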;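 also: slope of fluorescence ratio to pre-addition baseline per second over 15 to 24 s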). The note with it: thallium flux BTC fluorescence, at 10 µM, actives lie on both sides.
Chain of Alpha-2C adrenergic receptor (Homo sapiens) (P18825 whole entry, looked up): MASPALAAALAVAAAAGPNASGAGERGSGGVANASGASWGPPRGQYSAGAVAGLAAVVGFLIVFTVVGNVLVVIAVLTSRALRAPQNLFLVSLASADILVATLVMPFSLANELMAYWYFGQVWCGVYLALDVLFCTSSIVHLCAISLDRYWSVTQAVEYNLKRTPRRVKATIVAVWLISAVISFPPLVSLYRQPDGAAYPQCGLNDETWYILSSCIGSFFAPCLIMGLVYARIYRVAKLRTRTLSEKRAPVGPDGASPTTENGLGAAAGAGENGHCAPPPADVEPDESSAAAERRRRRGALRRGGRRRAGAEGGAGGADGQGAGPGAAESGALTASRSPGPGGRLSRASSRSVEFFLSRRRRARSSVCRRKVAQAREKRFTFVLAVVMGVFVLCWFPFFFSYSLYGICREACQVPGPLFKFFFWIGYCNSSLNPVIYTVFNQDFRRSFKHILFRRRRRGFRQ
Assay [7] can be described thus: inhibitors of Sendai virus-induced IRF3 signaling, primary screen, TLR/RLR signaling modifier project, cell-based, Sendai virus stimulus, luciferase, 10K MLSCN set (AID 602276).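 Also: firefly luciferase from ISG56 promoter only with Renilla not read in this screen; 0% = Sendai virus plus DMSO and 100% = medium plus DMSO without virus.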 The note with it: HEK293 RL24 IRF3 luciferase reporter, at 10 µM, stronger effect = higher value. A general note: In a reporter assay the amount or activity of a reporter protein is the signal.
Assay [8] can be described thus: inhibitors of poly I:C-induced TLR3 signaling, primary screen, cell-based, poly I:C stimulus, luciferase, 10K MLSCN set (AID 602277;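 active = inhibition of the reporter signal at or above 50%; inactive = inhibition below 50%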). Conditions: HEK293-TLR3 RL24 IRF3 luciferase reporter, at 10 µM, stronger effect = higher value.

Molecules are shown by their SMILES. Activity calls are given as the source filed them.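 The calls were made as follows, unless noted: active = inhibition at or above 50% at 10 µM; inactive = inhibition below 50%.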

Chain of Voltage-gated potassium channel subunit beta-2 (Rattus norvegicus) (P62483 whole entry, looked up): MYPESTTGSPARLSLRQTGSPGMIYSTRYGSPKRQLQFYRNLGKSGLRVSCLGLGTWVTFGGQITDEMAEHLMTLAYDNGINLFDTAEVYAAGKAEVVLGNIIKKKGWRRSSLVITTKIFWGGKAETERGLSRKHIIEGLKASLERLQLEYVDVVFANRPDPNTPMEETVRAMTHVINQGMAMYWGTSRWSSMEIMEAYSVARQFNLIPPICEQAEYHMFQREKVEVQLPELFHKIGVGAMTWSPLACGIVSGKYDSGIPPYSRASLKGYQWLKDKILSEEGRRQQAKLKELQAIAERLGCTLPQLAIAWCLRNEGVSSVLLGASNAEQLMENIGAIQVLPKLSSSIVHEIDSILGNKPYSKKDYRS

The inhibition is the relative decrease from the control value, in per cent. As to `CCOC(=O)c1ccc(N(CC(=O)NC2CCCC2)C(=O)CNC(=O)c2ccco2)cc1`, the cell count in assay [1] worked out at 626. Moreover, the inhibition in assay [1] was -7.8% (inactive); in assay [3], -11.3% (inactive); in assay [7], 15.3% (inactive); in assay [8], 18.5% (inactive). For the same compound, the inhibition of aggregation in assay [2] was 5.5% (inactive). The results for the nuclei count in assay [2] and in assay [3] were 79.3% and 105%, respectively. In assay [4], the fluorescence slope was -0.508 (inactive). Also, the NADPH fluorescence slope in assay [5] was -5.1e-05 (inactive). Further, in assay [6], the slope was 0.0066 (inactive).

Take `CCc1nc(N)c(C#N)c(-c2ccncc2)c1C`: in assay [1], the cell count was determined as 598. Moreover, the inhibition in assay [1] was 6.3% (inactive); in assay [3], -24.5% (inactive); in assay [7], 9.38% (inactive); in assay [8], 19.4% (inactive). In addition, in assay [2], the inhibition of aggregation is -19.7% (inactive). Also, the nuclei count in assay [2] came out at 100%; in assay [3] it was 106%. Besides, in assay [4], the fluorescence slope was -0.605 (inactive). The NADPH fluorescence slope in assay [5] was -3.1e-05 (inactive). The slope in assay [6] is 0.00327 (inactive).

With `Cc1ccccc1-c1nc(CS(=O)(=O)CC(=O)NCc2ccc3c(c2)OCO3)c(C)o1`, the cell count in assay [1] amounted to 676. In addition, the inhibition in assay [1] was -0.6% (inactive); in assay [3], -6.5% (inactive); in assay [7], 24.2% (inactive); in assay [8], 17% (inactive). In addition, in assay [2], the inhibition of aggregation was -60.8% (inactive). Further, the nuclei count in assay [2] turned out to be 115%; in assay [3], 110%. Besides, the fluorescence slope in assay [4] is -0.497 (inactive). Further, the NADPH fluorescence slope in assay [5] is -2.5e-05 (inactive). Moreover, the slope in assay [6] is 0.0071 (inactive).

Regarding `COCC(C)NC(=O)NC(=O)c1ccc(Cl)cc1` (stereo not drawn), in assay [1], the cell count turned out to be 715. Moreover, the inhibition in assay [1] is 0.4% (inactive); in assay [3], -67.6% (inactive); in assay [7], 14.1% (inactive); in assay [8] it was 12.5% (inactive). The inhibition of aggregation in assay [2] was 10.2% (inactive). Moreover, the nuclei count stood at 100% in assay [2] and 98.3% in assay [3]. Moreover, the fluorescence slope in assay [4] was -0.476 (inactive). Also, the NADPH fluorescence slope in assay [5] is 2.1e-05 (inactive). In assay [6], the slope was 0.00585 (inactive).

In the case of `CCOC(=O)c1c(NC(=O)c2cccs2)sc(C)c1C`, the cell count in assay [1] stood at 396. Moreover, the inhibition in assay [1] is -6% (inactive); in assay [3], -107% (inactive); in assay [7], 12.5% (inactive); in assay [8], 2.83% (inactive). Also, the inhibition of aggregation in assay [2] was -20% (inactive). The nuclei count in assay [2] came out at 102%; in assay [3], 125%. In addition, in assay [4], the fluorescence slope was -0.307 (inactive). Also, in assay [5], the NADPH fluorescence slope was 1.4e-05 (inactive). Moreover, the slope in assay [6] was 0.00436 (inactive).

With `CC1=C(C(=O)OC2CCCCC2)C(c2ccc(C)o2)C2=C(CC(C)(C)CC2=O)N1` (stereo not drawn), the cell count in assay [1] was determined as 493. Besides, the inhibition in assay [1] is -2.4% (inactive); in assay [3], -13.3% (inactive); in assay [7], 7.33% (inactive); in assay [8], 29.1% (inactive). Further, the inhibition of aggregation in assay [2] was 3.3% (inactive). Further, the results for the nuclei count in assay [2] and in assay [3] were 122% and 112%, respectively. Moreover, in assay [4], the fluorescence slope was -0.25 (inactive). Besides, the NADPH fluorescence slope in assay [5] is -1.1e-05 (inactive). The slope in assay [6] was 0.0052 (inactive).

In the case of `Cc1ccc(NC(=O)C2CCCN(S(=O)(=O)c3cnc[nH]3)C2)cc1F` (stereo not drawn), in assay [1], the cell count turned out to be 521. In addition, the inhibition is 0.9% (inactive) in assay [1], -108% (inactive) in assay [3], 22.4% (inactive) in assay [7] and 21.8% (inactive) in assay [8]. In assay [2], the inhibition of aggregation was 7.3% (inactive). For the same compound, the nuclei count in assay [2] came out at 99.9%; in assay [3] it was 126%. For the same compound, in assay [4], the fluorescence slope is -0.521 (inactive). In addition, the NADPH fluorescence slope in assay [5] was -4.2e-05 (inactive). Moreover, in assay [6], the slope is 0.00688 (inactive).

Turning to `CC1=C(C(=O)NCc2ccccc2)C(c2ccccc2OCC(N)=O)NC(=O)N1` (stereo not drawn), in assay [1], the cell count was determined as 355. In addition, the inhibition was -8.1% (inactive) in assay [1], -16.7% (inactive) in assay [3], 6.63% (inactive) in assay [7] and 14.9% (inactive) in assay [8]. Moreover, in assay [2], the inhibition of aggregation was 14.3% (inactive). For the same compound, the nuclei count in assay [2] amounted to 96.4%; in assay [3], 98.2%. In addition, in assay [4], the fluorescence slope is -0.428 (inactive). In assay [5], the NADPH fluorescence slope is 7.3e-06 (inactive). Besides, the slope in assay [6] was 0.00981 (inactive).

For the compound `COc1nc(NCCc2ccc(OC)c(OC)c2)nc(NC(C)(C)CO)n1`, the cell count in assay [1] was found to be 336. In addition, the inhibition in assay [1] is -1.4% (inactive); in assay [3] it was -7% (inactive); in assay [7], 15.5% (inactive); in assay [8] it was 11.8% (inactive). Moreover, the inhibition of aggregation in assay [2] is 13.7% (inactive). Besides, the values for the nuclei count in assay [2] and in assay [3] were 97.3% and 108%, respectively. Besides, the fluorescence slope in assay [4] is -0.496 (inactive). Besides, the NADPH fluorescence slope in assay [5] is -1.3e-06 (inactive). For the same compound, the slope in assay [6] is 0.00642 (inactive).

With `COCc1[nH]nc2c1C(c1cc(OC)c(O)c(OC)c1)C(C#N)=C(N)O2` (stereo not drawn), the cell count in assay [1] was determined as 397. Moreover, the inhibition in assay [1] was -1.6% (inactive); in assay [3] it was -26.1% (inactive); in assay [7], 17.4% (inactive); in assay [8], 21.1% (inactive). Besides, in assay [2], the inhibition of aggregation is -17% (inactive). For the same compound, the nuclei count in assay [2] was determined as 115%; in assay [3], 117%. For the same compound, the fluorescence slope in assay [4] was -0.502 (inactive). Besides, in assay [5], the NADPH fluorescence slope was -4.1e-05 (inactive). Also, in assay [6], the slope is 0.0049 (inactive).

On to `CCCN(CCC)C(=O)c1c(C)[nH]c(C(=O)OCC)c1C`, for which the cell count in assay [1] was found to be 740. Further, the inhibition in assay [1] is 0.6% (inactive); in assay [3], -78.7% (inactive); in assay [7] it was -15.1% (inactive); in assay [8] it was -1.04% (inactive). The inhibition of aggregation in assay [2] is 2% (inactive). Also, the nuclei count in assay [2] worked out at 109%; in assay [3], 106%. Further, in assay [4], the fluorescence slope was -0.605 (inactive). The NADPH fluorescence slope in assay [5] is -2.3e-05 (inactive). In addition, the slope in assay [6] was 0.00726 (inactive).

For `COC(=O)CS(=O)(=O)c1nnc([C@H](Cc2ccccc2)NC(=O)OC(C)(C)C)o1`, the cell count in assay [1] worked out at 493. The inhibition is -8% (inactive) in assay [1], 38.4% (inactive) in assay [3], 15.1% (inactive) in assay [7] and 33.7% (inactive) in assay [8]. Moreover, in assay [2], the inhibition of aggregation is 22% (inactive). The values for the nuclei count in assay [2] and in assay [3] were 84.1% and 89%, respectively. For the same compound, the fluorescence slope in assay [4] is -0.486 (inactive). Also, the NADPH fluorescence slope in assay [5] is -5.6e-05 (inactive). The slope in assay [6] is 0.00353 (inactive).

For `CC(=O)c1cn(CC(=O)NCc2ccc3c(c2)OCO3)c2ccccc12`, in assay [1], the cell count worked out at 326. Besides, the inhibition in assay [1] is -2.1% (inactive); in assay [3], -24.5% (inactive); in assay [7], 11.9% (inactive); in assay [8] it was 9.83% (inactive). Moreover, the inhibition of aggregation in assay [2] was -11.9% (inactive). Also, the nuclei count in assay [2] stood at 108%; in assay [3], 107%. In assay [4], the fluorescence slope was -0.534 (inactive). The NADPH fluorescence slope in assay [5] is -9.1e-05 (inactive). For the same compound, in assay [6], the slope is 0.00566 (inactive).

The record behind these values is PubChem BioAssay.
